# Laboratory results as given in PubChem BioAssay (EPA / NIEHS).
# Values joined by “and” are separate entries in the source; they are usually repeats but may differ in a detail not shown here. Identical values can stand only once. Results filed as inconclusive are left out. The source holds several records for some structures; these can differ, active in one and inactive in another. Active and inactive are the calls of the source. How the source made its calls, unless noted: active means hit-call score of the fitted dose curve at least 0.9, where 1 is the maximum; inactive means score below 0.9.
# Columns and labels:
# [1] = CCTE_Shafer_MEA_dev_spike_duration_mean: CCTE's Neural Network Formation Assay for Mean Spike Duration, Shafer Lab (AID 2284051);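 further: mean network spike duration pooled as area under curve over DIV 5 to 12 recordings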;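 on AC50: potency for a decrease in mean network spike duration versus DMSO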
# Method in brief: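 Primary rat cortical neurons on 16-electrode MEA wells (PEI-coated, laminin in plating drop), exposed from plating through DIV 12 with compound renewed at DIV 5 and 9. Mean network-spike duration recorded DIV 5, 7, 9, 12; trapezoidal AUC across days, DMSO baseline.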
# [2] = CCTE_Shafer_MEA_dev_network_spike_duration_std: CCTE's Neural Network Formation Assay for Standard Deviation of Network Spike Duration, Shafer Lab (AID 2284052);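 further: area under curve of spike duration SD across recording days 5 to 12; hits are decreases in network spike duration SD versus DMSO vehicle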
# Method in brief: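 Primary rat cortical neurons on PEI-coated 16-electrode MEA wells, exposed from plating day 0 through day 12 with compound renewed at DIV 5 and 9. Network spike duration SD recorded on days 5, 7, 9, 12, collapsed as trapezoidal AUC; loss-of-signal fit versus DMSO.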
# [3] = CCTE_Shafer_MEA_dev_per_network_spike_spike_number_mean: CCTE's Neural Network Formation Assay for Mean Number of Spikes in a Network Spike, Shafer Lab (AID 2284053);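 on AC50: fitted as decrease in spikes per network spike relative to DMSO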
# Method in brief: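 Primary rat cortical neurons on 48-well, 16-electrode MEA plates were exposed from plating to DIV 12, with dosing renewed on DIV 5 and 9. Spikes per network spike (0.05 s peak window) were recorded on DIV 5, 7, 9 and 12 and collapsed as trapezoidal AUC versus DMSO.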
# [4] = CCTE_Shafer_MEA_dev_per_network_spike_spike_percent: CCTE's Neural Network Formation Assay for Percent of Spikes in a Network Spike, Shafer Lab (AID 2284054)
# Method in brief: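 Rat primary cortical neurons were grown on 48-well MEA plates (16 electrodes/well), exposed from plating day 0 through day 12, with treatment renewed on DIV 5 and 9. Percent of spikes within 0.05 s network-spike peaks was measured, summarised as AUC across days 5, 7, 9, 12.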
# [5] = CCTE_Shafer_MEA_dev_AB: CCTE's Alamar Blue Assay for Cytotoxicity in the Neural Network Formation Assay, Shafer Lab (AID 2284083; active means hit-call score of the fitted dose curve at least 0.9, where 1 is the maximum;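 further: twelve days of exposure from plating with re-dosing on DIV 5 and 9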)
# Method in brief: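 Primary rat cortical neurons on PEI-coated 48-well MEA plates, 1.5 x 10^5 cells/well in laminin drop; compound exposure from day 0 of plating for twelve days, renewed at medium changes on DIV 5 and 9. Viability read as resazurin reduction by fluorescence, relative to DMSO.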
# [6] = UKN5_HCS_SBAD2_cell_viability: Viability Assessment in the University of Konstanz (UKN) Leist Lab Neurite Outgrowth Assay in human iPSC-derived immature Dorsal Root Ganglia Neurons (UKN5) (AID 2284056)
# Method in brief: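 iPSC-derived immature peripheral neurons (SBAD2) seeded on Matrigel with CHIR99021, SU5402 and DAPT, dosed 1 h later for 24 h. Viability from Hoechst H-33342 and calcein-AM live staining, high-content imaging; bidirectional fit versus DMSO.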
# [7] = CCTE_Shafer_MEA_dev_LDH: CCTE's Lactate Dehydrogenase Assay for Cytotoxicity in the Neural Network Formation Assay, Shafer Lab (AID 2284068; active means hit-call score of the fitted dose curve at least 0.9, where 1 is the maximum;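 further: exposure for twelve days from plating with re-dosing on DIV 5 and 9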)
# Method in brief: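 Primary rat cortical neurons were plated on PEI/laminin MEA plates and exposed from day 0 for twelve days, with compound renewed at DIV 5 and 9. Cytotoxicity was determined by spectrophotometric LDH assay relative to DMSO.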
# [8] = UKN5_HCS_SBAD2_neurite_outgrowth: University of Konstanz (UKN) Leist Lab Neurite Outgrowth Assay in human iPSC-derived immature Dorsal Root Ganglia Neurons (UKN5) (AID 2284070); details: actives raise or lower the signal
# Method in brief: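 Human iPSC-derived immature DRG neurons (SBAD2) on Matrigel with CHIR99021 (1.5 uM), SU5402 (5 uM), DAPT (5 uM); compounds added 1 h post-seeding for 24 h. Calcein-AM neurite area imaged; bidirectional fit vs DMSO.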
# [9] = system: DIO2 (gene 1734); assay: CCTE_GLTED_hDIO2: CCTE's human Deiodinase 2 (DIO2) Inhibition Assay, Great Lakes Toxicology and Ecology Division (GLTED) Lab (AID 2284050; active means hit-call score of the fitted dose curve at least 0.9, where 1 is the maximum)
# Method in brief: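 Cell-free human DIO2 enzyme was incubated with test chemical for 3 h; iodide liberated from substrate was then quantified by the Sandell-Kolthoff reaction (absorbance), run in triplicate. Loss of signal versus DMSO baseline indicated inhibition.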
# [10] = system: DIO3 (gene 1735); assay: CCTE_GLTED_hDIO3: CCTE's human Deiodinase 3 (DIO3) Inhibition Assay, Great Lakes Toxicology and Ecology Division (GLTED) Lab (AID 2284055; active means hit-call score of the fitted dose curve at least 0.9, where 1 is the maximum;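 on AC50: potency is for inhibition seen as loss of released iodide signal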)
# Method in brief: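 Cell-free assay with human DIO3 enzyme produced by adenovirus expression; enzyme incubated with test chemical for 3 hours. Liberated iodide then measured by Sandell-Kolthoff absorbance; loss of signal versus DMSO baseline indicates inhibition, run in triplicate.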
smiles,measurement,setting,value
O=P(OCCCl)(OCCCl)OCCCl,outcome,[1],inactive
same,outcome,[2],inactive
same,outcome,[3],inactive
same,outcome,[4],inactive
same,outcome,[5],inactive
CCC[CH2][Sn]([Cl])([CH2]CCC)[CH2]CCC,AC50,[1],0.0303 µM (active)
same,AC50,[2],13.8 nM (active)
same,AC50,[3],0.0632 µM (active)
same,AC50,[4],0.0777 µM (active)
same,AC50,[6],0.306 µM (active)
same,AC50,[7],0.0843 µM (active)
same,AC50,[8],0.109 µM (active)
same,AC50,[5],0.0814 µM (active)
C[C@]12C=CC3=C4CCC(=O)C=C4CC[C@H]3[C@@H]1CC[C@@H]2O,AC50,[9],100 µM (active)
same,AC50,[10],23.5 µM (active)
CC(C)(C)C(O)(CCc1ccc(Cl)cc1)Cn1cncn1 (stereo not given),AC50,[1],15 µM (active)
same,outcome,[2],inactive
same,AC50,[3],15 µM (active)
same,outcome,[4],inactive
same,outcome,[7],inactive
same,outcome,[5],inactive
C1=Cc2cccc3cccc1c23,outcome,[1],inactive
same,outcome,[2],inactive
same,outcome,[3],inactive
same,outcome,[4],inactive
same,outcome,[7],inactive
same,outcome,[5],inactive
OCCOCCO,outcome,[1],inactive
same,outcome,[2],inactive
same,outcome,[3],inactive
same,outcome,[4],inactive
ClC1=C(Cl)C2(Cl)C3C(Cl)C=CC3C1(Cl)C2(Cl)Cl (stereo not given),AC50,[1],4.2 µM (active)
same,AC50,[2],744 nM (active)
same,AC50,[3],2.98 µM (active)
same,AC50,[4],1.4 µM (active)
same,AC50,[7],2.98 µM (active)
same,AC50,[5],0.937 µM (active)
Nc1cc(Cl)cc(C(=O)O)c1Cl,outcome,[1],inactive
same,outcome,[2],inactive
same,outcome,[3],inactive
same,outcome,[4],inactive
same,outcome,[7],inactive
CCCCCCCCn1sccc1=O,AC50,[9],8.47 µM (active)
same,AC50,[10],17.5 µM (active)
Oc1ccc2ccc3cccc4ccc1c2c34,AC50,[9],100 µM (active)
same,AC50,[10],61.4 µM (active)
[Cl-].[Cl-].[Hg+2],AC50,[1],0.64 µM (active)
same,AC50,[2],382 nM (active)
same,AC50,[3],0.894 µM (active)
same,AC50,[4],0.423 µM (active)
same,AC50,[7],0.929 µM (active)
same,AC50,[5],0.559 µM (active)
COC(=O)Nc1nc2ccccc2[nH]1,AC50,[1],12.5 µM (active)
same,outcome,[2],inactive
same,AC50,[3],12.5 µM (active)
same,AC50,[4],5.94 µM (active)
same,AC50,[7],12.5 µM (active)
same,AC50,[5],7.64 µM (active)
[O-][Cl+]O,outcome,[1],inactive
same,outcome,[2],inactive
same,outcome,[3],inactive
same,outcome,[4],inactive
same,outcome,[7],inactive
same,outcome,[5],inactive
CN(C)[C@@H]1C(=O)C(C(N)=O)=C(O)[C@@]2(O)C(=O)C3=C(O)c4c(O)cccc4[C@@](C)(O)[C@H]3C[C@@H]12,outcome,[9],inactive
same,outcome,[1],inactive
same,outcome,[2],inactive
same,outcome,[3],inactive
same,outcome,[4],inactive
same,AC50,[10],79.8 µM (active)
same,outcome,[7],inactive
same,outcome,[5],inactive
CC(C)(O)c1cnn2c(-c3ccc(F)c(-c4c(F)cccc4C#N)c3)cnc2n1,AC50,[1],1.98 µM (active)
same,outcome,[2],inactive
same,outcome,[3],inactive
same,AC50,[4],10 µM (active)
same,outcome,[5],inactive
ClCCOCCCl,outcome,[9],inactive
same,outcome,[10],inactive
CCNS(=O)(=O)C(F)(F)C(F)(F)C(F)(F)C(F)(F)C(F)(F)C(F)(F)C(F)(F)C(F)(F)F,AC50,[9],100 µM (active)
same,AC50,[1],15 µM (active) and 4.81 µM (active)
same,outcome,[2],inactive
same,AC50,[3],4.54 µM (active) and 2.66 µM (active)
same,AC50,[4],6.71 µM (active) and 4.93 µM (active)
same,outcome,[10],inactive
same,AC50,[7],8.58 µM (active) and 4.41 µM (active)
same,AC50,[5],15 µM (active) and 7.67 µM (active)
CNC(=O)Oc1cccc2c1OC(C)(C)C2,AC50,[1],10 µM (active) and 49.6 µM (active)
same,outcome,[2],inactive
same,AC50,[3],49.6 µM (active)
same,outcome,[3],inactive
same,outcome,[4],inactive
same,AC50,[7],49.6 µM (active)
same,outcome,[7],inactive
same,AC50,[5],49.6 µM (active)
same,outcome,[5],inactive
Clc1ccc(C(c2ccc(Cl)cc2)C(Cl)(Cl)Cl)cc1,AC50,[1],2.62 µM (active) and 8.54 µM (active)
same,AC50,[2],1.98 µM (active) and 8.91 µM (active)
same,AC50,[3],6.95 µM (active) and 5.75 µM (active)
same,AC50,[4],3.02 µM (active) and 4.15 µM (active)
same,AC50,[7],4.07 µM (active) and 6.5 µM (active)
same,AC50,[5],3.88 µM (active) and 8.94 µM (active)
ClC1=C(Cl)[C@]2(Cl)[C@H]3[C@H]([C@@H]4C=C[C@H]3C4)[C@@]1(Cl)C2(Cl)Cl,AC50,[1],5.79 µM (active)
same,outcome,[2],inactive
same,AC50,[3],1.98 µM (active)
same,AC50,[4],7.67 µM (active)
same,AC50,[7],6.69 µM (active)
same,AC50,[5],7.93 µM (active)
COP(=S)(OC)SCN1C(=O)c2ccccc2C1=O,AC50,[1],36.7 µM (active) and 23.6 µM (active)
same,outcome,[2],inactive
same,AC50,[3],31.8 µM (active)
same,outcome,[3],inactive
same,AC50,[4],20.2 µM (active)
same,outcome,[4],inactive
same,AC50,[7],28.9 µM (active)
same,outcome,[7],inactive
same,AC50,[5],31.7 µM (active)
same,outcome,[5],inactive
Clc1ccc(C(c2ccc(Cl)cc2)C(Cl)Cl)cc1,AC50,[1],3.39 µM (active)
same,AC50,[2],3210 nM (active)
same,AC50,[3],4.95 µM (active)
same,AC50,[4],3.97 µM (active)
same,AC50,[7],5.96 µM (active)
same,AC50,[5],5.14 µM (active)
CCCCOC(=O)c1ccccc1C(=O)OCc1ccccc1,AC50,[1],13.6 µM (active)
same,outcome,[2],inactive
same,outcome,[3],inactive
same,outcome,[4],inactive
same,outcome,[5],inactive
CC(C)COC(=O)c1ccccc1C(=O)OCC(C)C,AC50,[1],13.7 µM (active)
same,outcome,[2],inactive
same,AC50,[3],13.6 µM (active)
same,AC50,[4],23.1 µM (active)
same,AC50,[7],23.6 µM (active)
same,AC50,[5],24.8 µM (active)
